F508del corr = CFTR F508del correction in bronchial cells. AID 720511. 0.36% of 350,000 active. CFBE cells, YFP halide quenching; stimulated with forskolin plus potentiator P3; % fluorescence drop versus neutral controls. activity (quench increase), % at 7.58 µM;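 active means mean added fluorescence quench of at least 8% versus neutral control, with both replicates also reaching 8%; inconclusive means only one of the mean or replicate conditions met; inactive means mean below 8% and not both replicates reaching 8%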;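 further: cells transiently co-express mutant CFTR-F508del with the halide-sensitive YFP; corrector assay measuring rescue of mutant channel to the surface after 24 h compound exposure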
rRNA inh HTS = inhibits bacterial ribosomal RNA function over humanized ribosomes | E. coli WT GFP vs humanized-ribosome RFP mutants, fluorescence, 24 h; active compounds read low; DMSO median 0, no signal -100 | GFP signal change (wild-type ribosome), % (test concentration not listed) | AID 720706 | 1.6% of 350,000 active;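 active means significant combined selectivity score with lowered wild-type GFP, culture density cut under 30%, mutant RFP and density less affected; inactive means any of these conditions unmet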
ERAP1 inh = blocks human ERAP1 aminopeptidase activity | recombinant ERAP1, Leu-AMC fluorescence, 60 min | inhibition, % at 10.7 µM | 0.15% of 340,000 active | AID 652197;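 active means mean replicate inhibition of at least 30%, or all replicates individually reaching that 30% level; inactive means mean below 30% and not every replicate reaching it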;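 further: 0% = neutral control wells and 100% = L-leucinethiol positive control wells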
Target sequence (Q9NZ08 whole entry, looked up): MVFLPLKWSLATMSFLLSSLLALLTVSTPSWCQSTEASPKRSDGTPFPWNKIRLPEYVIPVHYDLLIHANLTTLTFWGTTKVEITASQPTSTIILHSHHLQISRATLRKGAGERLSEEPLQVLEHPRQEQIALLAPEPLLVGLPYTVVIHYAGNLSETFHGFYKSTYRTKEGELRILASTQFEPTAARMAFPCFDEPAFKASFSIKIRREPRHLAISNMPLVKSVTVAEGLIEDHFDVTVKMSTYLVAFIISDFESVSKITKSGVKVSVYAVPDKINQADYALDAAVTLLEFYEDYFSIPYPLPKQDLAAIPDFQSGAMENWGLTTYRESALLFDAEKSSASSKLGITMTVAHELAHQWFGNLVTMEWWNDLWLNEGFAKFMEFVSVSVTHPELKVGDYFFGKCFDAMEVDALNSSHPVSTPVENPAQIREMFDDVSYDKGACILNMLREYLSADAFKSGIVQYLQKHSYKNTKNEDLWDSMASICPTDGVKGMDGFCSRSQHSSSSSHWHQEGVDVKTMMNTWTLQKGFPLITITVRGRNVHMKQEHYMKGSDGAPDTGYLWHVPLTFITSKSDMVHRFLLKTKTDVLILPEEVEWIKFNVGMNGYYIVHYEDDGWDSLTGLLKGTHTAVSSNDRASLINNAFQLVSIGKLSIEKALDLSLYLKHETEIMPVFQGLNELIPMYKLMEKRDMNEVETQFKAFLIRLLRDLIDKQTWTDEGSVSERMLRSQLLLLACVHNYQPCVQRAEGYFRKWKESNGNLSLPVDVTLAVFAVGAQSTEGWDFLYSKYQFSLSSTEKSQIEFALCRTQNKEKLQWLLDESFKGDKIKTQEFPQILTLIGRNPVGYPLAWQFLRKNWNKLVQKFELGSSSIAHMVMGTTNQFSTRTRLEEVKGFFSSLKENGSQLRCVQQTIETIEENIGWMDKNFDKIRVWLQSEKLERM
PvdQ acylase = P. aeruginosa PvdQ acylase inhibition. purified PvdQ acylase, fluorescence plate reader. inhibition, % at 10 µM. 0.063% of 340,000 active. AID 488965; in the data active means inhibition above about 30%, passing the limit was not always enough; inconclusive means no clear call, values can overlap the other calls;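 further: 0% = vehicle neutral wells and 100% = reference inhibitor wells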
ARNT TACC3 PPI = disruptors of human ARNT/TACC3 interaction; Q9Y6A5; AlphaScreen His-ARNT PAS-B/GST-TACC3 binding, luminescence; TACC3 fragment carries E629A point mutation; inhibition, % at 9.99 µM; 0.66% of 390,000 active; AID 623870;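 active means mean inhibition of replicates at least 50% and at least half of replicates each reaching 50%; inconclusive means half or more replicates reach 50% but mean below 50%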;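 further: 0% = complete ARNT plus TACC3 wells and 100% = ARNT alone without TACC3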
HepG2 cytotox = HepG2 cell cytotoxicity | shares compounds with rRNA inh HTS | 30 tested, under 10 active | activity change, negative = cytotoxicity, unspecified at 26 µM | AID 743480 | HepG2 viability, ATP luminescence, 72 h;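 active means compounds whose fitted half-maximal signal-loss concentration is at most twice their highest valid dose; inconclusive means flat curve with 30 to 70% signal loss, or poor fit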
AID977621 = wild-type E. coli growth inhibition versus H69 humanized strain – H69 mutant RFP, wild-type GFP, cherry-pick, dose response. 1,900 tested, under 10 active. shares compounds with rRNA inh HTS. fluorescence, 24 h. activity change, negative = inhibition at 50 µM;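 active means Wild-type ribosome reporter drop at least double the humanized mutant ribosome reporter drop, growth loss under a set limit; inconclusive means no clear call, values can overlap the other calls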;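 further: wild-type GFP and H69 mutant RFP strains grown together 50/50 in each well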
AID977628 = growth of wild-type and h24-humanized E. coli strains – h24 mutant RFP vs wild-type GFP, cherry-pick, dose response. shares compounds with rRNA inh HTS. E. coli WT GFP strain growth, fluorescence, 24 h. activity change, negative = inhibition at 50 µM. 1,900 tested, under 10 active. AID 977628;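 active means compound lowering the normal-ribosome reporter at least twice as much as the humanized-ribosome reporter, growth loss under a set limit; inconclusive means no clear call, values can overlap the other calls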;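 further: wild-type GFP and h24 humanized RFP strains co-cultured 1 to 1 per well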
* = called active by the depositor; ! = not active in a repeat. A selection: hits, their analogues and other compounds. The true share with any hit is near 2.1%.

COc1ccc2c3c(n(C)c2c1)[C@@H](CO)N(C(=O)c1cnccn1)CC31CN(C(=O)c2ccncc2)C1 was read as rRNA inh HTS -0.5.
`CN(C)C(=O)c1cccc(-c2ccc(C3[C@H]4CNC[C@@H]3N4S(=O)(=O)c3ccccc3F)cc2)c1` (stereo not given in full) gave F508del corr -2.6, rRNA inh HTS -21.6*!, AID977621 -8.04 and AID977628 inconclusive.
O=C(NCc1ccc2c(c1)OCO2)C1CCCN1S(=O)(=O)c1ccc(Cl)cc1 (stereo not given) was read as F508del corr 2.3, rRNA inh HTS -19.0*, ERAP1 inh 2.7, PvdQ acylase -9.6, ARNT TACC3 PPI 4.6 and AID977621 -24.2.
Screening Cc1cc(NC(=O)CN2CCN(c3cccc(Cl)c3)CC2)no1 returned F508del corr -1.4, rRNA inh HTS -15.4*, ERAP1 inh 0.4, PvdQ acylase -15.6, ARNT TACC3 PPI 3.4 and AID977628 inconclusive.
For O=C(O)c1cc(-c2ccc(-c3ccc(F)cc3)o2)nc2ccccc12 the results were F508del corr 1.3, rRNA inh HTS -38.0*, ERAP1 inh -12.8, PvdQ acylase -0.1, ARNT TACC3 PPI -4.6 and AID977621 -12.7.
Screening C[C@@H]1CN([C@@H](C)CO)S(=O)(=O)c2ccc(-c3ccc(F)cc3)cc2O[C@@H]1CN(C)S(C)(=O)=O returned F508del corr 0.9, rRNA inh HTS -9.8, ERAP1 inh 0.1 and ARNT TACC3 PPI 3.4.
`CCC(CO)Oc1cc(NC(=O)c2ccccc2F)c2ncn(C(C)C)c2c1` (stereo not given) gave F508del corr -0.4, rRNA inh HTS -20.2*, ERAP1 inh 3.5, PvdQ acylase 17.9, ARNT TACC3 PPI 37.2 and AID977628 inconclusive.
Screening O=[N+]([O-])c1ccc(NCCNCCOc2nonc2-c2ccccc2)c([N+](=O)[O-])c1 returned F508del corr -0.4, rRNA inh HTS -21.0*, ERAP1 inh 2.8, PvdQ acylase 11.2, ARNT TACC3 PPI -5.6, AID977621 5.63 and AID977628 -0.84.
Screening CCCN1C(=O)C(O)(c2c(C)[nH]c3ccccc23)c2ccccc21 (stereo not given) returned F508del corr 1.2, rRNA inh HTS -18.3*, PvdQ acylase -15.0, ARNT TACC3 PPI -3.9, AID977621 -4.71 and AID977628 -5.56.
Screening C[C@@H]1CN([C@@H](C)CO)C(=O)c2cc(C3=CCCCC3)cnc2O[C@@H]1CN(C)Cc1cccc(F)c1 returned F508del corr -0.2, rRNA inh HTS 6.6, ERAP1 inh 2.1 and ARNT TACC3 PPI -7.9.
Screening N#Cc1ccccc1NC(=O)C1SC(=Nc2ccccc2)C(C(=O)Nc2ccc(Cl)cc2)=C1N (stereo not given) returned F508del corr 1.3, rRNA inh HTS -4.1, ERAP1 inh 3.8, PvdQ acylase -4.6 and ARNT TACC3 PPI 0.8.
For CCOC(=O)c1cc(-c2ccc(N)cc2)sc1N the results were PvdQ acylase -11.6 and ARNT TACC3 PPI -0.3.
N#Cc1ccc(-c2ccc(C3[C@H]4CNC[C@@H]3N4S(=O)(=O)c3ccc(-c4ccccc4)cc3)cc2)cc1 (stereo not given in full) was read as F508del corr 2.2, rRNA inh HTS -18.2*, ERAP1 inh -2.3 and AID977621 -5.37.
`Cc1sc2ncnc(Sc3ccccc3C(=O)Nc3ccc(Br)cc3)c2c1C` gave ERAP1 inh 1.9, PvdQ acylase 2.2 and ARNT TACC3 PPI -0.9.
Screening Cc1sc(NC(=O)CN2CCOCC2)nc1-c1ccc2c(c1)CCN2S(=O)(=O)c1ccccc1 returned F508del corr 5.3, rRNA inh HTS -20.8*, ERAP1 inh -2.4, PvdQ acylase 7.6, ARNT TACC3 PPI 3.3 and AID977621 -20.8.
Screening CC(C)C#Cc1ccc2c(c1)O[C@H](CN(C)C(=O)C1CCC1)[C@@H](C)CN([C@@H](C)CO)S2(=O)=O returned F508del corr -4.5 and rRNA inh HTS -7.9.
For COc1cc(NC(=O)COC(=O)CC(C)(C)C)c(C)cc1[N+](=O)[O-] the results were rRNA inh HTS -22.4*, ERAP1 inh -3.3, PvdQ acylase 2.6, ARNT TACC3 PPI 1.4 and AID977621 inconclusive.
Screening Fc1ccccc1Cn1cc(C(=S)N2CCOCC2)c2ccccc21 returned F508del corr 0.1, rRNA inh HTS -20.1, PvdQ acylase -5.6 and ARNT TACC3 PPI 0.1.
For COC(=O)CCS(=O)(=O)c1nc(-c2ccccc2)cc(C(F)(F)F)n1 the results were PvdQ acylase -4.5 and ARNT TACC3 PPI 0.2.
`CC(C)(C)c1ccc(S(=O)(=O)NCc2ccc(C(=O)NCc3ccccn3)cc2)cc1` gave rRNA inh HTS -25.5*, ERAP1 inh -2.4, PvdQ acylase -3.3, ARNT TACC3 PPI 4.1, AID977621 -4.96 and AID977628 -16.8.
`Nc1c(Cl)cc(C2=NCCn3nc4ccccc4c32)cc1Cl` gave F508del corr -1.9, rRNA inh HTS -19.9*, ERAP1 inh -1.3, PvdQ acylase 15.4, ARNT TACC3 PPI 7.3 and AID977621 -11.2.
For O=C(c1ccc2c(c1)CCN2S(=O)(=O)c1ccccc1)N1CCN(c2ccccc2)CC1 the results were F508del corr -1.8, rRNA inh HTS -25.5*, ERAP1 inh -0.8, PvdQ acylase -7.6, ARNT TACC3 PPI 11.3 and AID977628 inconclusive.
Screening COc1cc2c(cc1OC)C1(C)N(CC2)C(C(C)=O)=NN1c1ccc(Cl)cc1 (stereo not given) returned F508del corr 1.1, rRNA inh HTS -17.1*, ERAP1 inh -2.1 and AID977621 -3.4.
CCc1cc2c(nc1CC)CCCN2Cc1ccc(Br)cc1 was read as F508del corr 3.1, rRNA inh HTS -25.6*, ERAP1 inh -2.0 and AID977621 -3.32.
`O=C(Nc1c(S(=O)(=O)c2ccc(Cl)cc2)csc1Br)c1ccccc1Cl` gave F508del corr 1.2, rRNA inh HTS -25.8*, ERAP1 inh 6.0, PvdQ acylase -3.9, ARNT TACC3 PPI 13.1, AID977621 -0.527 and AID977628 inconclusive.
